NRP1-CendR mod: modulators of CendR peptide binding to NRP-1, primary screen, biochemical, fluorescence polarization, uHTS | Neuropilin-1 (Homo sapiens), O14786 | inhibition, % at 25 µM | FAM-RPARPAR peptide binding to NRP-1 | AID 602438, 2012 | 360,000 tested, 0.85% active;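 active = inhibition or corrected inhibition above about 18%, plus a signal ratio from 0.5 to 1.5, limit read from the data, passing the limit was not always enough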
DNA FID counter: compounds displacing fluorescent DNA intercalator, primary screen, artefact control for HCV NS3 helicase inhibitor project, biochemical, FID fluorescence; DNA fluorescent intercalator displacement; AID 1845, 2009; 290,000 tested, 0.17% active; inhibition, % at 7.9 µM; in the data active = inhibition above about 37%;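 also: 0% = vehicle and 100% = reference compound; higher means more ethidium bromide displaced from hairpin DNA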
Glyco luc inh: increase of ERlucT glycosylation luciferase signal, primary screen, N-linked glycosylation inhibitor project, D54 ERlucT cells, luminescence, set 2; D54 ERlucT glycosylation luciferase reporter, 24 h; percent of 100 nM tunicamycin response; reporter increase, % at 12.5 µM; 360,000 tested, 0.23% active; AID 588692, 2011;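 active = mean luciferase reporter signal, scaled so untreated is 0 and the glycosylation-blocking control 100, at or above a set limit in every replicate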;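 also: luciferase carries N-glycosylation sites so blocking glycosylation raises the light; 0% = median of neutral control wells and 100% = median of 100 nM tunicamycin wells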
RAD52 inh: RAD52 DNA annealing inhibitors, primary screen, biochemical, FRET, single point, set 2; AID 651710, 2012; recombinant RAD52 DNA annealing, FRET fluorescence; DNA repair protein RAD52 homolog (Homo sapiens), P43351; 360,000 tested, 0.46% active; inhibition, % at 18.7 µM;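 active = every replicate showing at least 50% inhibition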
miR-122 sensor: miR-122 Renilla sensor signal increase in Huh7, primary screen, miR-122 inhibitor project, cell-based, single point, plate reader; activation (reporter increase), % at 12.5 µM; 340,000 tested, 0.3% active; Huh7 miR-122 Renilla luciferase sensor, 48 h; neutral wells = 0, positive control = 100;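 active = mean replicate activation score at least 90 and every replicate individually at or above 90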;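 also: higher luciferase means less miR-122 activity so hits act as miR-122 inhibitors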
RAD54 branch: inhibitors of human RAD54 branch migration, primary screen, biochemical, fluorescence, single point; AID 602329, 2012; inhibition, % at 10.4 µM; DNA repair and recombination protein RAD54-like (Homo sapiens), Q92698; RAD54 Holliday junction branch migration, FAM/BHQ fluorescence; 360,000 tested, 0.14% active;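 active = mean normalized replicate activity at least 40 and at least half of replicates scoring 40 or more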;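 also: 0% = median of neutral control wells and 100% = median of positive control wells; inhibitors cause a drop in the FAM fluorescence signal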
An asterisk follows results filed as active; · = no result shown; [ ] = another dose, or the depositor's remark. Shown are actives, neighbours in structure and some others; about 1.5% of the full set was active somewhere.

SMILES	NRP1-CendR mod	DNA FID counter	Glyco luc inh	RAD52 inh	miR-122 sensor	RAD54 branch
CC12CCC(=O)N1C(C(=O)NCCc1ccc(F)cc1)CS2 (configuration not stated)	-4	-6	0	-5	-8	9
COc1ccc(N(CC(=O)NCc2ccco2)C(=O)CCC(=O)Nc2ccccn2)cc1	21*	-29	1	5	1	3
O=C(c1ccco1)N1CCN(C(=O)c2cc(-c3ccc(F)cc3)no2)CC1	2	-31	1	0	-9	10
COc1ccc(NC(=O)c2cc(Br)c(Br)s2)cn1	-2	-2	-1	-16	1	-1
CCN(CC)CCCNC(=O)C(C)n1nc(C)c2sc3ccccc3c2c1=O (configuration not stated)	-2	11	-1	·	-2	·
CC[C@H](C)[C@@H](COC=O)NC(=O)[C@H]1O[C@@H](n2ccc(N)nc2=O)[C@H](O)[C@@H]1O	31*	·	0	-13	0	-6
COc1ccc(-c2cc3ccccc3oc2=O)cc1NC(=O)c1ccc([N+](=O)[O-])o1	-10	4	50*	·	-2	·
CCCCOc1ccc(CSCCN=C(N)N)cc1	40*	32	-1	11	·	·
COc1ccc(CC(N)c2csc(NC(=O)Nc3ccccc3Oc3ccccc3)n2)cc1 (configuration not stated)	10	·	-3	77*	-5	-9
O=C(c1cnccn1)N1CC(=O)N2[C@H](C1)[C@H](c1ccc(C#CC3CCCC3)cc1)[C@@H]2CO	·	·	·	-10	·	·
CCN1CCN(Cc2ccc(NC(=O)c3ccc(C)c(/C=C/c4cnc(Nc5cc(N6CCNCC6)nc(C)n5)cn4)c3)cc2C(F)(F)F)CC1	141	15	-20	·	-23	105*
O=[N+]([O-])c1ccccc1C=NNC(=S)NN=Cc1ccccc1[N+](=O)[O-]	9	·	28*	-20	0	-2
Cc1ccccc1-c1cnc2c(c1)C(=O)N([C@@H](C)CO)C[C@H](C)[C@@H](CN(C)CC1CCCCC1)O2	·	·	·	27	-4[16.7 µM]	9
O=C1/C(=C2\C(=O)N(Cc3ccc(F)cc3)c3ccccc32)SC(=S)N1CCS(=O)(=O)O	-5	39*	-1	-18	-5	3
CN(C)CC(=O)N1[C@@H]2c3ccc(-c4ccccc4)c(=O)n3C[C@H]1[C@H](CO)[C@H]2C(=O)N1CCCCC1	·	·	·	1	-6[16.7 µM]	10
O=C(Nc1nc2ccc(S(=O)(=O)N3CCCC3)cc2s1)C1CCCCC1	-12	-6	1	·	130*	-4
C[C@@H]1CCCCO[C@H](CN(C)C(=O)NC2CCCCC2)[C@H](C)CN([C@@H](C)CO)C(=O)c2cc(NC(=O)NC3CCCCC3)ccc2O1	·	·	·	-20	0[16.7 µM]	-1
O=C(NC[C@@H]1CC[C@@H]2[C@@H](CN2C(=O)NC2CCCC2)O1)c1ccc2c(c1)OCO2	·	·	·	112*	·	·
Cc1cccn2c(=O)c3cc(C(=O)NCC4CCCO4)c(=N)n(CC4CCCO4)c3nc12 (configuration not stated)	6	-5	11	17	-2	21
CCCCCN1CC(O)=C(c2nc3ccccc3[nH]2)C1=N	11	2	1	4	·	·
Cc1cc(-c2ccc(S(=O)(=O)NCc3ccc(Cl)cc3)cc2)on1	28*	·	0	-3	-3	4
O=C(Nc1ccc(F)cc1)N1[C@@H]2CNC[C@H]1C2c1ccc(/C=C/c2ccccc2)cc1 (some centres not stated)	·	·	·	38	·	·
CO[C@@H]1CN(C)C(=O)c2cc(NS(=O)(=O)c3ccccc3)ccc2OC[C@@H](C)N(C(=O)NC(C)C)C[C@H]1C	·	·	·	5	10[16.7 µM]	6
CCN1C(=O)/C(=C2/Sc3ccccc3N2CC)SC1=S	48*	-5	-1	-27	0	8
Cc1cc(C=O)c(C)n1-c1ccc(N2CCCCC2)c([N+](=O)[O-])c1	41*	-16	-4	·	-5	-1

Screening data from PubChem.
